The test system of assay [1] is Wnt5a (protein binding on small-molecule microarray). Put plainly: Wnt5a binders on small-molecule microarray, primary screen, biophysical, 635/667 nm fluorescence (AID 1142).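 Also: fluorescence read at 667 nm with signal to noise per printed feature.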 Particulars: 635 nm fluorescence, higher = more signal.
Assay [2] is described as follows: cell viability in Huh7 cells, primary screen, cytotoxicity control for HCV replication inhibitor project, CellTiter-Glo luminescence, basal, 48 h (AID 1143).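 Also: Huh7 hepatoma cells carrying a hepatitis C replication reporter with no stimulus; test concentration not given here.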 Particulars: Huh7 HCV replicon, higher = more signal, called active from +8 up or from −8 down. (In general: Cellular ATP, detected with luciferase, serves as a proxy for viable cell number.)
Assay [3] in a line: P. aeruginosa biofilm formation inhibitors, primary screen, PAO1 strain, BacTiter-Glo luminescence, LB-PBS (AID 1144). The following applies: 12 h, higher = more signal.
Assay [4] is described as follows: CREB reporter modulators without forskolin, primary screen, cell-based, PC12, CRE-LacZ reporter, unstimulated (AID 1145). The following applies: no forskolin, luminescence, 4.5 h, higher = more signal, called active from +8 up or from −8 down.
Assay [5] is described as follows: CREB reporter modulators under forskolin, primary screen, cell-based, PC12, CRE-LacZ reporter, forskolin-stimulated (AID 1146).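 Also: PC12 cells with 6xCRE LacZ reporter stimulated by forskolin 10 µM; beta-galactosidase reporter signal reflecting CREB driven transcription.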 The following applies: luminescence, 4.5 h, higher = more signal, called active from +8 up or from −8 down.
For assay [6], the target named is Streptavidin (Streptomyces avidinii) (UniProt P22629). The experiment in a line: streptavidin binders on small-molecule microarray, primary screen, artefact control for SMM compound annotation, biophysical, 635/667 nm fluorescence (AID 1147).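 Also: signal reflects streptavidin binding to arrayed compounds as a control protein.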 Particulars: streptavidin binding, higher = more signal.
Chain of Streptavidin (Streptomyces avidinii) (P22629 whole entry, looked up): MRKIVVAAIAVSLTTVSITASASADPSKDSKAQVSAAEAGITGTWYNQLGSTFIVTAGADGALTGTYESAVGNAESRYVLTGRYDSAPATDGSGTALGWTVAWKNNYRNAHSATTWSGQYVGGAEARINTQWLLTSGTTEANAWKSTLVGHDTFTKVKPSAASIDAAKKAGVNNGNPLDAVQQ
Assay [7] in a line: small-molecule binders of probe aInhba, primary screen, biochemical, small-molecule microarray, 635/667 nm fluorescence (AID 1148).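 Also: score merges 667nm spot fluorescence with signal-to-noise for antibody binding to printed compounds.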 Particulars: higher = more signal.
For assay [8], the target named is Torsin-1A (Homo sapiens) (UniProt O14656). The experiment in a line: torsin A binders from cell lysate, primary screen, small-molecule microarray, wild-type, 635/667 nm (AID 1149). The following applies: COS7 hTOR1A-WT lysate, 635 nm fluorescence, higher = more signal.
Chain of Torsin-1A (Homo sapiens) (O14656 whole entry, looked up): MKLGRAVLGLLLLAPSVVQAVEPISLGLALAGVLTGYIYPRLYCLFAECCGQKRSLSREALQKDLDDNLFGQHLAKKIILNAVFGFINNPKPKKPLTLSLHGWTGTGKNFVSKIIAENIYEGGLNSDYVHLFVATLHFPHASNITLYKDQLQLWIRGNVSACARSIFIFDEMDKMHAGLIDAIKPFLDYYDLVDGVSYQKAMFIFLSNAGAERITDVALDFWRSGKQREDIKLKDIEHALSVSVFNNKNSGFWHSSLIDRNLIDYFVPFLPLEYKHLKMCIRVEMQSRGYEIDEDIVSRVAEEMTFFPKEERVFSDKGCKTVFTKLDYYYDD
For assay [9] the target is unchanged. Put plainly: small-molecule binders of mutant TOR1A in lysate, primary screen, cell lysate, small-molecule microarray, COS7 lysate, 635/667 nm fluorescence (AID 1150).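 Also: score pools 667 nm emission and signal to noise measuring lysate protein binding.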 Particulars: COS7 hTOR1A mutant lysate, 635 nm fluorescence, higher = more signal.
The subject of assay [10] is Sonic hedgehog protein (Shh). Put plainly: small-molecule binders of Shh protein, primary screen, biochemical, small-molecule microarray, 635/667 nm fluorescence (AID 1151).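 Also: Shh protein binding to compounds spotted on small-molecule microarray slides; score combines spot fluorescence intensity with signal-to-noise across triplicate slides.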 Particulars: small-molecule microarray binding, 635 nm fluorescence; higher = more signal.
Assay [11] in a line: E. coli DRC41 culture turbidity changes, primary screen, E. coli filamentation inducer project, strain DRC41, OD650, 48 h (AID 1152).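 Also: E. coli MC1000 strain DRC41 lacking acrAB efflux pump and sulA.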 Particulars: E. coli DRC41 (acrAB sulA), higher = more signal, called active from +8 up or from −8 down.
Assay [12] is described as follows: small-molecule binders of probe aLefty1, primary screen, biochemical, small-molecule microarray, 635/667 nm fluorescence (AID 1153).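 Also: score merges spot fluorescence with signal-to-noise ratio from the scanned slide images.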 Particulars: higher = more signal.
The nature of assay [13]: PSAC antagonists in infected red cells, primary screen, cell-based, P. falciparum Indochina, OD700, 1 h (AID 1154). The following applies: P. falciparum Indochina infected RBC osmotic lysis, higher = more signal, called active from +8 up or from −8 down.
A short description of assay [14]: PSAC antagonists in infected red cells, primary screen, cell-based, P. falciparum Indochina, OD700, 2 h (AID 1155).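 Also: lysis reports solute entry through the parasite surface anion channel PSAC; channel blockers reduce lysis of infected cells.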 The following applies: P. falciparum Indochina infected erythrocytes, osmotic lysis OD700; higher = more signal, called active from +8 up or from −8 down.
A short description of assay [15]: osmotic lysis modulators in infected erythrocytes, primary screen, PSAC antagonist project, cell-based, P. falciparum Indochina, OD700, 3 h (AID 1156). Particulars: higher = more signal, called active from +8 up or from −8 down.
Assay [16] is described as follows: PSAC antagonists in infected red cells, primary screen, cell-based, P. falciparum Indochina, OD700, 18 h (AID 1157). The following applies: P. falciparum Indochina infected erythrocytes, osmotic lysis OD700, 18 h; higher = more signal, called active from +8 up or from −8 down.
Assay [17] can be described thus: modulators of S6 phosphorylation in cells, primary screen, cell-based, A549, cytoblot, luminescence, serum-stimulated (AID 1158).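 Also: serum-stimulated A549 lung adenocarcinoma cells; signal is phosphorylated S6 detected by cytoblot immunostaining with HRP secondary.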 Particulars: A549 phospho-S6 cytoblot, 5 h, higher = more signal.
Assay [18] addresses NADPH oxidase 2 (Homo sapiens) (UniProt P04839). Put plainly: NOX2-dependent H2O2 signal modulators, primary screen, NOX inhibitor project, cell-based, HEK293-NOX2, PMA-stimulated, Amplex Red fluorescence (AID 1159). Also: test concentration not given here. The following applies: 45 min, higher = more signal, called active from +8 up or from −8 down.
The target of assay [19] is NADPH oxidase 4 (Homo sapiens) (UniProt Q9NPH5). Put plainly: NOX4-dependent H2O2 signal modulators, primary screen, NOX inhibitor project, cell-based, HEK293-NOX4, tetracycline-induced, Amplex Red fluorescence (AID 1160). The following applies: 45 min, higher = more signal, called active from +8 up or from −8 down.
Chain of NADPH oxidase 4 (Homo sapiens) (Q9NPH5 whole entry, looked up): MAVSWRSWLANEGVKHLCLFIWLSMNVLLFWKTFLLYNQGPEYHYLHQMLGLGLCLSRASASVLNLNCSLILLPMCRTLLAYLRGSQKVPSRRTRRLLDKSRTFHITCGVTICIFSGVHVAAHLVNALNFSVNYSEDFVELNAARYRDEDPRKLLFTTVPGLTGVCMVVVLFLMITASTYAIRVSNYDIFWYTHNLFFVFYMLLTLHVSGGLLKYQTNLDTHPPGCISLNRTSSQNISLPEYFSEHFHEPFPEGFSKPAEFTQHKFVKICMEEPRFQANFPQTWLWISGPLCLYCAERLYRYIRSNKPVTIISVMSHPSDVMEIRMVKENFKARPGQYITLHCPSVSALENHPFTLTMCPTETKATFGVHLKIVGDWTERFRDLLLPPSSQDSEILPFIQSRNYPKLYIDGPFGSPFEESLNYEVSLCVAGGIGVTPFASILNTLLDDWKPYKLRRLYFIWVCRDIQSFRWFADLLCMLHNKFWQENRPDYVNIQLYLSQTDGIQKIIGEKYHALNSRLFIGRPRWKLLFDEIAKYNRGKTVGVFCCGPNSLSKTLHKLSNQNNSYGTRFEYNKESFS
The target of assay [20] is NADPH oxidase 5 (Homo sapiens) (UniProt Q96PH1). Put plainly: NOX5-dependent H2O2 signal modulators, primary screen, NOX inhibitor project, cell-based, HEK293-NOX5, Amplex Red fluorescence (AID 1161). The following applies: HEK293-NOX5, ionomycin, 45 min, higher = more signal.
Chain of NADPH oxidase 5 (Homo sapiens) (Q96PH1 whole entry, looked up): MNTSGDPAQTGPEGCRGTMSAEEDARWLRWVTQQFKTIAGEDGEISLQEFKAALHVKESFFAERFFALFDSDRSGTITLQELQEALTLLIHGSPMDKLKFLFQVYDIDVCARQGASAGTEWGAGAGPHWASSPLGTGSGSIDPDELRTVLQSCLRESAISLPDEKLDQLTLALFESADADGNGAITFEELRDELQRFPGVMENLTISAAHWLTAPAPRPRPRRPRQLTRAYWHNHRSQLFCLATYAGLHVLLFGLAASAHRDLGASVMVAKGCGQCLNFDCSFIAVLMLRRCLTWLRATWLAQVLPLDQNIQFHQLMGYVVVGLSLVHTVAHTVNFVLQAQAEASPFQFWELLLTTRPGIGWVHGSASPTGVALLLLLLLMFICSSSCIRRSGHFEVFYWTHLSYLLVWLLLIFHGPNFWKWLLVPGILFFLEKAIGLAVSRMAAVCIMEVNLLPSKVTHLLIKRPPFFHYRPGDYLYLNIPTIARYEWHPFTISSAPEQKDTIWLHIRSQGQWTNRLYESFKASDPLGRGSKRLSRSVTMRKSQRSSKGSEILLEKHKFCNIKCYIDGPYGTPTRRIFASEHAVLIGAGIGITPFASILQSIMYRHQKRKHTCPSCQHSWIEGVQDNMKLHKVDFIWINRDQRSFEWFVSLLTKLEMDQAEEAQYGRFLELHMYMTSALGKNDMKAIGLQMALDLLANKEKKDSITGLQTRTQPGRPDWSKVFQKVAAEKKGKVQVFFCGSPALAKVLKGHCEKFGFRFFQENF

The source made the active and inactive calls. Unless noted, no rule for the calls is given here.

The values below come from PubChem BioAssay.

Chain of NADPH oxidase 2 (Homo sapiens) (P04839 whole entry, looked up): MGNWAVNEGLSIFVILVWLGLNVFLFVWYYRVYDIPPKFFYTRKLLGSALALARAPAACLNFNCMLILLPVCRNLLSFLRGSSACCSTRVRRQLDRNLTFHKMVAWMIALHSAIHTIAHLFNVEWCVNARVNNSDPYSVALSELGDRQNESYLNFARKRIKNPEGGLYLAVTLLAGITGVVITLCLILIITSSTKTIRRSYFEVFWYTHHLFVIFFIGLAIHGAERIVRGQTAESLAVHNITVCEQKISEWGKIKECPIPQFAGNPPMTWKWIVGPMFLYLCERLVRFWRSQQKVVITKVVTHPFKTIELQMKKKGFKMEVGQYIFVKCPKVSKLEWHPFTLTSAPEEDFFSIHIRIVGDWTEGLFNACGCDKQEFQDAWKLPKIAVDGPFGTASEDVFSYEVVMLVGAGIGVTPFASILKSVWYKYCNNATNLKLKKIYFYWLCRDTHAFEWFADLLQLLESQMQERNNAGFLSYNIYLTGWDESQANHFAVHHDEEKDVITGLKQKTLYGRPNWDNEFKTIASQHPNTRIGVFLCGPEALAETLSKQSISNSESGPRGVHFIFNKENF

Consider `COC(=O)C1=CC(CCCO)=CC(c2ccc(CN3CCCC3)cc2)N(Cc2cc3c(cc2Br)OCO3)C=C1C(=O)OC` (stereo not given), for which the composite z-score is 0.804 in [1]; 1.98 in assay [6]; 0.36 in assay [7]; 0.0851 in assay [8]; 2.59 in assay [9]; -0.249 in assay [10]. The same compound yielded a composite z-score in assay [12] of 0.744. Besides, the z-score in [2] was -0.0928 (inactive); in [3], -0.44 (inactive); in assay [4] it was 0.0118 (inactive); in [5], -0.602 (inactive); in assay [11], 0.235 (inactive); in [13] it was 0.903 (inactive). For the same compound, the z-score in assay [14] is 0.408 (inactive); in assay [15], 1.23 (inactive); in assay [16] it was 0.082 (inactive); in assay [17], 0.158; in [18], 1.64 (inactive); in assay [19], -0.638 (inactive). In assay [20], this compound showed a z-score of 0.399.
Take `C=CCC(OC(C)=O)[C@@H]1[C@@H](N(Cc2cccc3ccccc23)C(=O)Cc2ccc(F)cc2)c2cc(OCCCO)ccc2N1C(=O)c1ccc(-c2ccccc2)cc1` (stereo not given in full): the composite z-score in [1] was 0.364; in assay [6], -0.153; in assay [7] it was 0.066; in [8] it was 0.143; in assay [9], 0.102; in assay [10], 0.246. The compound further had a composite z-score in [12] of 0.0184. The z-score was -0.227 (inactive) in [2]; -0.169 (inactive) in [3]; 1.44 (inactive) in assay [4]; 0.429 (inactive) in assay [5]; 0.341 (inactive) in assay [11]; 0.616 (inactive) in assay [13]. Further, the z-score in [14] is 0.743 (inactive); in assay [15], -0.402 (inactive); in [16] it was -0.278 (inactive); in assay [17], -0.18; in assay [18], 0.227 (inactive); in [19], 0.795 (inactive). The same compound displayed a z-score in [20] of 1.77.
Regarding `CC1CC/C=C\[C@H]2OC34C=CCN(CCN5CCOCC5)C(=O)[C@H]3N(C(C)CO)C(=O)[C@@H]4C2C(=O)O1` (stereo not given in full), the composite z-score was -0.409 in assay [1]; -1.16 in [6]; -0.0933 in assay [7]; -1.72 in [8]; -1.58 in assay [9]; 1.41 in assay [10]. In assay [12], the composite z-score was -0.147. Besides, the z-score was 0.181 (inactive) in assay [2]; 0.156 (inactive) in assay [3]; -0.0778 (inactive) in assay [4]; -0.0178 (inactive) in [5]; -0.197 (inactive) in [11]; 0.77 (inactive) in assay [13]. In addition, the z-score is -0.306 (inactive) in assay [14]; 0.753 (inactive) in assay [15]; 0.233 (inactive) in assay [16]; 0.0656 in [17]; 0.801 (inactive) in [18]; -0.323 (inactive) in [19]. Besides, the z-score in assay [20] amounted to 1.58.
With `O=C(CS)NCCCCCCNC(=O)[C@@H]1C[C@@H]2C(=O)NCC(=O)N2[C@@H]1c1ccc(O)cc1`, the composite z-score in assay [1] is -0.101; in [6], -0.635; in [7], -0.293; in [8], 0.397; in [9], -0.814; in assay [10], 0.236. Moreover, the composite z-score in assay [12] was found to be 0.0341. For the same compound, the z-score is -0.534 (inactive) in assay [2]; -1.26 (inactive) in assay [3]; -0.537 (inactive) in assay [4]; -1.57 (inactive) in assay [5]; 1.58 (inactive) in [11]; 2.54 (inactive) in assay [13]. The z-score in assay [14] is -0.164 (inactive); in [15], 1.62 (inactive); in assay [16], -1.41 (inactive); in [17], 2.85; in assay [18] it was 0.266 (inactive); in assay [19], 0.147 (inactive). This compound also returned a z-score in assay [20] of 1.51.
